# Measured values published in PubChem BioAssay (EPA / NIEHS).
# Results filed as inconclusive are left out. The source made the active and inactive calls. The calls were made as follows: active = hit-call score of the fitted dose curve at least 0.9, where 1 is the maximum; inconclusive = response in the unintended direction; inactive = score below 0.9. Peptide text beside a SMILES is read from it.
# What was measured:
# [1] = target: human Peripheral-type Benzodiazepine Receptor (PBR), TSPO (gene 706) (UniProt P30536); test: NVS_MP_hPBR: NovaScreen (NVS) Membrane Protein Assay for human Peripheral-type Benzodiazepine Receptor (PBR) (AID 2283331);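 also: hits reduce radioligand binding relative to DMSO baseline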
# Sequence of human Peripheral-type Benzodiazepine Receptor (PBR), TSPO (gene 706) (P30536 whole entry, looked up): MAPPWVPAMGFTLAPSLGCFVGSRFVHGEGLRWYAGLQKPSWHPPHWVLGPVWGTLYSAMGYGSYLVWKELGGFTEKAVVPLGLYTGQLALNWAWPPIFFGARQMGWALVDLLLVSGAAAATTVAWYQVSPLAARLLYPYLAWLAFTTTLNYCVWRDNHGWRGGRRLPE
# Method in brief: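 Radioligand displacement on human colonic cell membranes, 1 h incubation; bound radioactivity by filtration and scintillation counting. Primary screen in duplicate at 25 uM single concentration, actives followed up in concentration series; loss of binding versus DMSO.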
# [2] = target: rat Peripheral-type Benzodiazepine Receptor (PBR), Tspo (gene 24230) (UniProt P16257); test: NVS_MP_rPBR: NovaScreen (NVS) Membrane Protein Assay for rat Peripheral-type Benzodiazepine Receptor (PBR) (AID 2283335)
# Sequence of rat Peripheral-type Benzodiazepine Receptor (PBR), Tspo (gene 24230) (P16257 whole entry, looked up): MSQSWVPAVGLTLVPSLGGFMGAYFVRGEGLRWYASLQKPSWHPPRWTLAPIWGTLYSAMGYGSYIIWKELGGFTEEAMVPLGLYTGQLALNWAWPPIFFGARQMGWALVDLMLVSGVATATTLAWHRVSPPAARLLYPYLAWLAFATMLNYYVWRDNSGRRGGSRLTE
# Method in brief: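 Radioligand displacement, rat kidney membrane prep, 1 h exposure, filter-based scintillation read; DMSO baseline, loss-of-signal scored. Primary screen at 25 uM in duplicate, actives followed up in concentration series.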
# [3] = target: Estrogen receptor (Homo sapiens) (UniProt P03372); test: OT_ER_ERaERa_1440: Odyssey Thera (OT) 24-hour HEK293T Protein-Complementation Assay for Estrogen Receptor-alpha/-alpha Homodimer (AID 2283349);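 also: hits raise fluorescence above DMSO for agonists and antagonists alike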
# Sequence of Estrogen receptor (Homo sapiens) (P03372 whole entry, looked up, the tested form may be a part): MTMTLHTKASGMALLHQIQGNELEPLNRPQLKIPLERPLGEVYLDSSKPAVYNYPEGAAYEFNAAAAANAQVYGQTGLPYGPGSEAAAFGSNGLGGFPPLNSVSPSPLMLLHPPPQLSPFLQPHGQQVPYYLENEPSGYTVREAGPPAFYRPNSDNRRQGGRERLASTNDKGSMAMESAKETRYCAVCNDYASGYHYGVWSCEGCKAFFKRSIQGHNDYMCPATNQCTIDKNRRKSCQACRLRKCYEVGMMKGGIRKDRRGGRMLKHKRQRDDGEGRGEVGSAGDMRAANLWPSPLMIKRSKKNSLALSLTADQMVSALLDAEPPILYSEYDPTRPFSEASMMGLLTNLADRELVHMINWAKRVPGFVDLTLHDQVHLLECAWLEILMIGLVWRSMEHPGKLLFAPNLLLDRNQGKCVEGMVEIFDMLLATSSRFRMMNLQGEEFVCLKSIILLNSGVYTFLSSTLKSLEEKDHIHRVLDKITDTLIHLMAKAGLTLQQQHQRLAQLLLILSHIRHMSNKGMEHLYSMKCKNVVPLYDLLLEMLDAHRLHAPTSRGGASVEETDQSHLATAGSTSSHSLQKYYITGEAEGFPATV
# Method in brief: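 HEK293T cells stably expressing the human ER alpha ligand-binding domain (aa 310-547) as a homodimer PCA were dosed for 24 hours. Fluorescence intensity was read by laser scanning cytometry, and gain of signal was fitted relative to DMSO vehicle.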
# [4] = target: rat Thyrotropin Releasing Hormone Receptor (TRH), Trhr (gene 25570) (UniProt Q01717); test: NVS_GPCR_rTRH: NovaScreen (NVS) G Protein-Coupled Receptor Assay for rat Thyrotropin Releasing Hormone Receptor (TRH) (AID 2283329);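 also: hit means lower bound tracer signal versus DMSO baseline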
# Sequence of rat Thyrotropin Releasing Hormone Receptor (TRH), Trhr (gene 25570) (Q01717 whole entry, looked up): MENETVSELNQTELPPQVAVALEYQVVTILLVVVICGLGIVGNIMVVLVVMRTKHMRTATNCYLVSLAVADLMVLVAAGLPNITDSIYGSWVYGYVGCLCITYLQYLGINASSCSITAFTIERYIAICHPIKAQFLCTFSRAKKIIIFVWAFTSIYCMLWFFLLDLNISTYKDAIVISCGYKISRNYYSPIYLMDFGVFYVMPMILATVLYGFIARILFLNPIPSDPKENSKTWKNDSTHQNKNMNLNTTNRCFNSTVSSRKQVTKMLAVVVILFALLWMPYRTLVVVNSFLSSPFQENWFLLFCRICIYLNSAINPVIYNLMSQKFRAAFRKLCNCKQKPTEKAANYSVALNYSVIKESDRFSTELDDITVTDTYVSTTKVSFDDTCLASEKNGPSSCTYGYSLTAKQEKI
# Method in brief: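 Competitive radioligand binding on rat forebrain membrane preparations, with filtration and scintillation readout after 4 h. Primary testing in duplicate at 25 uM; actives confirmed in concentration-response. DMSO defined baseline.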
# [5] = target: bovine Estrogen Receptor (ER), ESR1 (gene 407238) (UniProt P49884); test: NVS_NR_bER: NovaScreen (NVS) Nuclear Receptor Binding Assay for bovine Estrogen Receptor (ER) (AID 2283345);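 also: actives lower the bound radioligand count which means they displace the ER ligand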
# Sequence of bovine Estrogen Receptor (ER), ESR1 (gene 407238) (P49884 whole entry, looked up): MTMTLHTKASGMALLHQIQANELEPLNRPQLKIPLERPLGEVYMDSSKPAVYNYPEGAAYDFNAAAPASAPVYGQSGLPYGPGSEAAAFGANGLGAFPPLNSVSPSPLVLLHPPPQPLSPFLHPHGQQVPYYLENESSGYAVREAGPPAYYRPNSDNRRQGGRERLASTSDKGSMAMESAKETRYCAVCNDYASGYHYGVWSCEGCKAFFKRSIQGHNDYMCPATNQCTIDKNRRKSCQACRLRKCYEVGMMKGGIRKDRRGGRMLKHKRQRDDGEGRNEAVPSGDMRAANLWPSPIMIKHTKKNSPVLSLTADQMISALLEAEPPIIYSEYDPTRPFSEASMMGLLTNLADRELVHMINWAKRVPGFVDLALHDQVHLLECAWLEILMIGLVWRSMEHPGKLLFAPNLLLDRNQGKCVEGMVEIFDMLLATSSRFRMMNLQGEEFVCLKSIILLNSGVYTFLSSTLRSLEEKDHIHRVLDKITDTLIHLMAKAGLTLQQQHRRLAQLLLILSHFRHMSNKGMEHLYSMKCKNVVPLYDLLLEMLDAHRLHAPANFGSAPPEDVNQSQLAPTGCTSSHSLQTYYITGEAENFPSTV
# Method in brief: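 Displacement of a radioligand from estrogen receptor in bovine uterine membrane preparations; scintillation signal taken at 18 hours, DMSO as baseline. Single-concentration duplicates (25 uM) preceded concentration-response follow-up of actives.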
# [6] = target: chimpanzee Androgen Receptor (AR), AR (gene 747460) (UniProt O97775); test: NVS_NR_cAR: NovaScreen (NVS) Nuclear Receptor Binding Assay for chimpanzee Androgen Receptor (AR) (AID 2283346);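 also: radioligand displacement from AR measured by scintillation counting in a cell-free assay; a loss of bound radioligand signal versus DMSO counts as binding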
# Sequence of chimpanzee Androgen Receptor (AR), AR (gene 747460) (O97775 whole entry, looked up): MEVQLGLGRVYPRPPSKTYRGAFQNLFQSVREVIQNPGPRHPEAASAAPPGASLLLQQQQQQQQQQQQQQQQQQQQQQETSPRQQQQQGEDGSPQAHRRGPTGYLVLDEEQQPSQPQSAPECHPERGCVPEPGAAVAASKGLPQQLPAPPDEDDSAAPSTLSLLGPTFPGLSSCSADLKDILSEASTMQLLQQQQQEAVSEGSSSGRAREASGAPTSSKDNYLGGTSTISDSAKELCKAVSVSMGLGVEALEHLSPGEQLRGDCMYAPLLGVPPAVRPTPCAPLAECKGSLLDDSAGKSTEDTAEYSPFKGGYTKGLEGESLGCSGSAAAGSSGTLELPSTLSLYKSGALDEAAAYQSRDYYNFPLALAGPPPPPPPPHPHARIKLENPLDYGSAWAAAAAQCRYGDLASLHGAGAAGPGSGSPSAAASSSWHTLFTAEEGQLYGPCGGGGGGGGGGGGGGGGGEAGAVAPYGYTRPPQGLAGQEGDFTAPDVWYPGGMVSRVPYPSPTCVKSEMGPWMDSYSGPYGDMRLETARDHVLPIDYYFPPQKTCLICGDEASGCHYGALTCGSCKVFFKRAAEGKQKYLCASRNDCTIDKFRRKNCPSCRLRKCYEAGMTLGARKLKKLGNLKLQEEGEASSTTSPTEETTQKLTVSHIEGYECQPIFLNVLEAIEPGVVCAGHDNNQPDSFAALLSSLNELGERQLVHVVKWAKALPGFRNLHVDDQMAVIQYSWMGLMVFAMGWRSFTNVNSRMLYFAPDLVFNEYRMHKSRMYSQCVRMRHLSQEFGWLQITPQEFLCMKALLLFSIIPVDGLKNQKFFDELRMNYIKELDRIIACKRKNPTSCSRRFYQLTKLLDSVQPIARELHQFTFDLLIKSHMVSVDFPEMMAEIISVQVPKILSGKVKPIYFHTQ
# Method in brief: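 Radioligand binding to chimpanzee AR expressed in Sf9/Sf21 cells, cell-free, measured 72 h after dosing by lysate-based scintillation counting. Loss of signal vs DMSO; initial duplicate screen at 25 uM, actives retested in concentration series.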
# [7] = NVS_IC_rCaBTZCHL: NovaScreen (NVS) Ion Channel Assay for Calcium Channel, Type L, Benzothiazepine Site (CaBTZCHL) (AID 2283337)
# Method in brief: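 Competitive displacement of a site-specific radioligand from rat cortex membranes, measured as signal loss against DMSO baseline by filter radiodetection after 1.5 h. Single-point 25 uM primary screen.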
structure (smiles),measurement,setting,value
CCCCNS(=O)(=O)c1ccc(C)cc1,AC50,[1],7.96 µM (active)
same,AC50,[2],1.72 µM (active)
same,outcome,[3],inactive
COC(=O)[C@H](Cc1ccccc1)NC(=O)[C@@H](N)CC(=O)O (H-Asp-Phe-OMe),outcome,[4],inactive
same,outcome,[3],inactive
C=CCOC(=O)c1ccc(C(=O)OCC=C)c(C(=O)OCC=C)c1,AC50,[1],9.19 µM (active)
same,outcome,[3],inactive
CCCCCCC=O,outcome,[4],inactive
same,outcome,[3],inactive
CN(C)Cc1cc(CN(C)C)c(O)c(CN(C)C)c1,outcome,[4],inactive
same,outcome,[3],inactive
CCOC(=O)C1=NN(c2ccc(Cl)cc2Cl)C(C)(C(=O)OCC)C1 (centres undefined),AC50,[1],10.9 µM (active)
same,AC50,[2],9.42 µM (active)
COC(OC)(C(=O)c1ccccc1)c1ccccc1,AC50,[1],21.9 µM (active)
same,AC50,[2],25 µM (active)
same,outcome,[5],inactive
CCCCC(=O)O,outcome,[4],inactive
same,outcome,[3],inactive
CC(=O)OC(C)c1ccccc1 (centres undefined),outcome,[4],inactive
same,outcome,[6],inactive
same,outcome,[3],inactive
CCN1CN(CC)CN(CC)C1,outcome,[4],inactive
same,outcome,[6],inactive
same,outcome,[3],inactive
Oc1ccc(-c2ccccc2)c(Cl)c1,outcome,[4],inactive
same,outcome,[5],inactive
same,AC50,[6],14.1 µM (active)
same,outcome,[3],inactive
O=C(O)c1cc(O)c2ccccc2c1O,AC50,[1],18 µM (active)
same,AC50,[2],13.6 µM (active)
same,outcome,[5],inactive
same,AC50,[6],35 µM (active)
same,outcome,[3],inactive
CCCCCCCOC(=O)c1ccc(O)cc1,AC50,[1],2.98 µM (active)
same,outcome,[2],inactive
same,AC50,[5],13.2 µM (active)
same,AC50,[3],12.3 µM (active)
CC1=CCC2CC1C2(C)C (centres undefined),outcome,[4],inactive
same,outcome,[3],inactive
CCCCCCO,outcome,[4],inactive
same,outcome,[3],inactive
CC1=NN(c2ccc(S(=O)(=O)O)cc2)C(=O)C1N=Nc1ccccc1 (centres undefined),outcome,[4],inactive
same,outcome,[3],inactive
CCOC(=O)c1ccccc1C,outcome,[4],inactive
same,outcome,[3],inactive
CCCCC/C=C\C/C=C\CCCCCCCC(=O)O,AC50,[1],5.35 µM (active)
same,AC50,[2],5.8 µM (active)
same,outcome,[5],inactive
same,AC50,[6],25 µM (active)
same,outcome,[3],inactive
CC(=O)OC1CCCCC1C(C)(C)C (centres undefined),outcome,[4],inactive
same,outcome,[3],inactive
CCOC(=O)c1ccc(C)cc1,outcome,[4],inactive
same,outcome,[3],inactive
CC(C)(C)NC(=O)[C@H]1CC[C@H]2[C@@H]3CC[C@H]4NC(=O)C=C[C@]4(C)[C@H]3CC[C@]12C,outcome,[4],inactive
same,outcome,[5],inactive
same,outcome,[6],inactive
same,AC50,[3],75 µM (active)
c1ccc(Nc2cccc3ccccc23)cc1,outcome,[5],inactive
same,AC50,[3],63.1 µM (active)
COC(=O)c1ccccc1C,outcome,[3],inactive
CCCCCCCCCCCCCCCCCCOS(=O)(=O)O,outcome,[5],inactive
same,outcome,[3],inactive
C=CC(=O)OCC(C)OCC(C)OCC(C)OC(=O)C=C (centres undefined),outcome,[5],inactive
same,AC50,[6],6.29 µM (active)
CC(C)(C)C1CCC(=O)CC1,AC50,[5],25 µM (active)
same,outcome,[3],inactive
Fc1ccc(Br)cc1,outcome,[3],inactive
C[Si](C)(C)N[Si](C)(C)C,outcome,[5],inactive
same,outcome,[3],inactive
O=S(=O)(O)c1ccc(N=Nc2c(O)ccc3ccccc23)cc1,outcome,[3],inactive
CC(C)=CCCC(C)=CC#N,outcome,[5],inactive
same,outcome,[3],inactive
CCCCCCCCCCCCc1ccc(O)cc1,AC50,[5],10.7 µM (active)
C=C(C)C(=O)OCC(O)COc1ccc(C(C)(C)c2ccc(OCC(O)COC(=O)C(=C)C)cc2)cc1 (centres undefined),outcome,[5],inactive
CCCCC(CC)COC(=O)/C=C/c1ccc(OC)cc1 (centres undefined),outcome,[3],inactive
O=C(Nc1ccccc1)c1cc(Cl)ccc1O,outcome,[5],inactive
same,outcome,[3],inactive
CCCCOCCOC(=O)COc1ccc(Cl)cc1Cl,outcome,[3],inactive
C=CC(=O)OCCCCCCOC(=O)C=C,outcome,[5],inactive
CCCCCC(=O)OCC,outcome,[3],inactive
Nc1ccc(O)c([N+](=O)[O-])c1,outcome,[5],inactive
C=CCCCCCCCCC=O,outcome,[5],inactive
CC(=O)OCc1ccccc1,outcome,[5],inactive
same,outcome,[3],inactive
Nc1ccnc(=O)[nH]1,outcome,[7],inactive
CC1(C)CC(O)CC(C)(C)N1[O],outcome,[6],inactive
CCCCCCOC(=O)CCCCC(=O)OCCCCCC,outcome,[7],inactive
same,outcome,[3],inactive
C=C[Si](OCCOC)(OCCOC)OCCOC,outcome,[5],inactive
same,outcome,[6],inactive
same,outcome,[3],inactive
Oc1ccccc1Cc1ccccc1O,AC50,[6],25 µM (active)
same,outcome,[3],inactive
CC(=O)c1ccccc1O,outcome,[3],inactive
N#Cc1ccc(C2CCCc3cncn32)cc1 (centres undefined),outcome,[5],inactive
same,outcome,[3],inactive
CC(C)(c1ccccc1)c1ccc(Nc2ccc(C(C)(C)c3ccccc3)cc2)cc1,outcome,[5],inactive
same,outcome,[3],inactive
O=S(=O)(O)c1ccc(Nc2nc(Nc3ccc(C=Cc4ccc(Nc5nc(Nc6ccc(S(=O)(=O)O)cc6)nc(N(CCO)CCO)n5)cc4S(=O)(=O)O)c(S(=O)(=O)O)c3)nc(N(CCO)CCO)n2)cc1,outcome,[5],inactive
O=C(O)C1CCC(C(=O)O)CC1 (centres undefined),outcome,[5],inactive
same,outcome,[3],inactive
O=C(O)/C=C/c1ccccc1,AC50,[3],34.2 µM (active)
CC(C)c1cc(C(C)C)cc(C(C)C)c1,outcome,[6],inactive
same,outcome,[3],inactive
CC(C)c1ccc(O)c(C(C)C)c1,outcome,[5],inactive
same,outcome,[3],inactive
CCCCCC[C@@H](O)C/C=C\CCCCCCCC(=O)OCC(O)CO (some centres undefined),outcome,[6],inactive
same,outcome,[3],inactive
